Results reported in PubChem BioAssay (NCI).
Values joined by “and” are separate entries in the source; they are usually repeats but may differ in a detail not shown here. Equal entries are not always repeated. This is part of a sample that, as a whole, favours compounds with a hit. Of some 83,000 tested, about 20% had one in any assay.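 Plates (96-well) were seeded with cells, treated with compound at one concentration, and incubated for 48 hours before percent growth was determined.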 A number with no mark means an inactive call. Active and inactive are the calls of the source. How the source made its calls: active means growth percent below 10; inactive means the rest.

system: HL-60(TB) leukemia; experiment: NCI-60 one-dose screen, 48 h (100 = growth as untreated, 0 = no growth, -100 = all killed); conditions: 10 µM unless noted

| SMILES | growth |
| --- | --- |
| CC(=O)OC1C=CC(OC(C)=O)O1 (stereo not drawn) | 102% |
| CC(C)n1cnc2c(Nc3cccc(Cl)c3)nc(N[C@H]3CCCC[C@@H]3N)nc21 | 25.1% |
| Nc1cc(-c2cccc(OC(F)(F)F)c2)nc2ccc(N3CCCC3)cc12 | -35.5% (active) and -28.5% (active) and -11.6% (active) |
